Hits are enriched below; roughly 4% of the tested compounds scored in any of these assays.
GRP78 ERSR act: qHTS for Inducers of the Endoplasmic Reticulum Stress Response (ERSR) in Human Glioma: qHTS. AID 602332, 2012. Potency, µM, usual class: activators. U87-MG GRP78 promoter luciferase reporter, 16 h. 420,000 compounds, 0.02% hits; active = well fitted activation curve with a large enough effect; note: series mostly up to about 76 µM; nearly all actives have a fitted effect of over 35% in size
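Stably transfected U87-MG human glioma cells carrying a GRP78-based luminescent sensor were seeded at 1000 cells/well, pin-dosed with compounds and incubated 16 h. Luciferase reagent was then added, and end-point luminescence was read after 10 min at room temperature.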
D1 PAM: Potentiators of Human D1 Dopamine Receptor: qHTS; D(1A) dopamine receptor (Homo sapiens), P21728; HEK293 TREx D1 cells, calcium flux, dopamine EC20 potentiation; potentiation, % at 10 µM; 360,000 compounds, 0.036% hits; in the data active = potentiation above about 30%
D1 antagonist: Antagonist of Human D 1 Dopamine Receptor: qHTS; D(1A) dopamine receptor (Homo sapiens), P21728; HEK293 TREx D1 cells, calcium flux, dopamine EC80; stronger effect = lower value; activity change, negative = inhibition, % at 10 µM; 360,000 compounds, 3.2% hits; AID 504652, 2011; in the data active = activity change below about -30%
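Kinetic fluorescence of a calcium dye serves as the read-out. D1-expressing Hek293 Trex cells, induced overnight at 30 C, are exposed to compound for 180 s before an EC80 dopamine addition, then read 180 s further.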
TRHR PAM: qHTS for Small Molecule Agonists and Allosteric Enhancers of Human TRH Receptor: Primary Screen for Enhancers; 360,000 compounds, 0.66% hits; enhancement, % at 2 µM; AID 493056, 2011; TRHR cells, fluo-8 calcium fluorescence, EC20 TRH enhancement; Thyrotropin-releasing hormone receptor (Homo sapiens), P34981; in the data active = enhancement above about 30%
Target sequence (P34981 whole entry, looked up): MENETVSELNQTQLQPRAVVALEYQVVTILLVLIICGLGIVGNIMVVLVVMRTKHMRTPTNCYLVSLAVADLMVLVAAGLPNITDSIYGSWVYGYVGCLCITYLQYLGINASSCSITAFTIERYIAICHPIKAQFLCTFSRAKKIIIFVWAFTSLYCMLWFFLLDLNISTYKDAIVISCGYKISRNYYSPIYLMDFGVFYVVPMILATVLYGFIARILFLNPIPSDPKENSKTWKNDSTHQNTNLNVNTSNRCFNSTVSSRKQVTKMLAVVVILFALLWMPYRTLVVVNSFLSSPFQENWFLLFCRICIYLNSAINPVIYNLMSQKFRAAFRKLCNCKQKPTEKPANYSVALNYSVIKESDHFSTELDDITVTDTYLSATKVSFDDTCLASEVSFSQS
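TRHR-expressing cells loaded with fluo-8 calcium dye were read kinetically (ex 480/em 530) during compound addition, then stimulated with an EC20 of TRH (10 nM final). Enhancement of the Gq-mediated intracellular calcium response was scored.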
D1 ag: Allosteric Agonists of the Human D1 Dopamine Receptor: qHTS. HEK293 T-REx D1 cells, calcium flux, agonist mode. activation, % at 2 µM. 360,000 compounds, 1% hits. AID 504660, 2011
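Tetracycline-induced HEK293 TREx D1 cells, force-coupled to calcium signalling, were dye-loaded with a no-wash calcium kit. Compound was pin-added after a 10 s baseline. Fluorescence was read kinetically at 1 cycle/s for 180 s, with calcium rises flagged as agonism.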
TRHR agonist: qHTS for Small Molecule Agonists and Allosteric Enhancers of Human TRH Receptor: Primary Screen for Agonists; Thyrotropin-releasing hormone receptor (Homo sapiens), P34981; TRHR cells, calcium flux fluo-8, FDSS agonist mode; activation, % at 2 µM; 360,000 compounds, 0.18% hits; AID 493084, 2011
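In this calcium-flux screen, cells bearing human TRHR are dye-loaded with fluo-8, baselined for 10 cycles, then exposed to library compounds; positive kinetic calcium responses during the agonist phase mark hits, with TRH as control.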
Large screens that a line does not name were inactive; ! = not active in a repeat. Cut-off read from the data, not from the text of the source, unless noted: active = activation above about 30%; inactive = the rest.

N#C/C(=C\c1c[nH]c2ccccc12)C(=O)Nc1ncc(Cc2ccc(Cl)cc2Cl)s1	D1 ag 35
COC(=O)c1c(-c2ccc(Cl)cc2)noc1N1CCN(c2ccccc2OC)CC1	D1 antagonist -31
O=C(c1ccco1)N1CCN(Cc2cn[nH]c2-c2cccc3ccccc23)CC1	none
CCCCN(C)CCCNC(=O)c1cc(-c2cccnc2)nc2ccccc12	D1 antagonist -59.4!
O=C(Nc1ccon1)c1cc(-c2ccccc2)nc2ccccc12	D1 antagonist -32
Clc1ccc2c(NCc3ccccc3)ccnc2c1	D1 antagonist -38
CCOc1ccc(CN2CCN(c3ncnc4sc5c(c34)CC(C)CC5)CC2)cc1 (configuration not stated)	D1 antagonist -33
C#CCOCCOCCOCCNc1nc(N2CCN(C(=O)CCCCCCCCCCNC(=O)[C@H](CCCCN)n3cc(C[C@@H](C)CC)nn3)CC2)nc(N2CCN(C(=O)CCCCCCCCCCNC(=O)[C@H](CCCN=C(N)N)n3cc(C[C@@H](C)CC)nn3)CC2)n1	none
COc1ccc(CCNC(=O)c2ccnc(C(C)(C)C)c2)cc1OC	none (no result: D1 PAM, D1 antagonist, TRHR PAM, D1 ag, TRHR agonist)
CC1CN2C(CCC(C)C2c2ccc(Br)cc2)C(=O)O1 (configuration not stated)	none (no result: D1 PAM, D1 antagonist, TRHR PAM, D1 ag, TRHR agonist)
COc1ccc(NC(=O)CSc2nc(C)cs2)c([N+](=O)[O-])c1	none (no result: D1 PAM, D1 antagonist, TRHR PAM, D1 ag, TRHR agonist)
O=C(Nc1ccc(-n2cc(Br)cn2)cc1)c1ccncc1	none
N#C/C(N=Nc1ccccc1O)=N\Nc1ccccc1O	D1 antagonist -59, D1 ag 36
O=S(=O)(N/N=C/c1ccc(OC2CSC2)cc1)c1ccccc1	D1 ag 47
N#CC1=C(N)OC2=C(CC/C2=C\c2ccccc2)C1c1ccccc1 (configuration not stated)	none
CCc1ccc2c(c1)-c1ccccc1S(=O)(=O)N2CC(=O)N1CCCCC1	none
CCOc1ccc(-c2c(C)nn3c(C)c(C(=O)NCCc4ccc(C)cc4)cnc23)cc1OCC	none (no result: GRP78 ERSR act)
COc1ccc(S(=O)(=O)NC2CC(=O)N(c3ccc(C)c(C)c3)C2)cc1C (configuration not stated)	none
N#C/C(=C\c1ccc(N2CCOCC2)o1)c1ccccc1	none
CC(C)(C)C1CCc2c(sc(NC(=O)c3cccs3)c2C(N)=O)C1 (configuration not stated)	D1 PAM 32.8
COc1ccc(NC(=O)c2oc3c(c2C)-c2nn(Cc4c(F)cccc4Cl)cc2CC3)c(OC)c1	none
COc1cc(C)ccc1OCC(=O)OCC(=O)c1[nH]c(C)c(C(C)=O)c1C	none (no result: D1 PAM, D1 antagonist, TRHR PAM, D1 ag, TRHR agonist)
O=C(CNC(=O)c1ccccc1)NC1(C(=O)NC2CCCC2)CCCCC1	none
Cc1c(NC(=S)NC(=O)c2ccc(-c3ccc(Cl)cc3)o2)cccc1C(=O)O	D1 antagonist -31
CCOC(=O)c1c(C)[nH]c(C2=NNC(=Nc3ccccc3OC)SC2)c1C	none
Cc1[nH]c2ccccc2c1C(=O)CSC(=S)N1CCOCC1	none
Cc1ccc(-c2cnc(SCCNC(=O)c3ccco3)[nH]2)cc1	TRHR PAM 31
CCN(CC)c1ccc(/C=C(/C#N)C(=O)NCc2ccccc2)o1	D1 ag 152, TRHR agonist 59
NC1=NN=C(N2N=C(c3ccc(Br)cc3)CC2(O)C(F)(F)F)n2ncnc2C1 (configuration not stated)	D1 antagonist -45
CCOC(=O)Cc1c(C)nc2cc(-c3ccc(C(C)(C)C)cc3)nn2c1C	D1 antagonist -39.1
CCN(C(=O)CCS(=O)(=O)c1cccc2nsnc12)c1cccc(C)c1	D1 antagonist -56.6!
CCOC(=O)c1sc(NC(=O)CSc2nc(C)cc(C)c2C#N)c(C#N)c1C	none
NC1=NN=C(N2N=C(c3ccccc3)CC2(O)C(F)(F)F)n2ncnc2C1 (configuration not stated)	none

Screening results deposited in PubChem BioAssay by National Center for Advancing Translational Sciences (NCATS).
